This is a sample that favours compounds with a hit; in the whole collection about 3.4% have one here.
proKLK7 act: proKLK7 (human) activation, primary screen; purified proKLK7, EDANS-DABCYL substrate fluorescence; 100% is mature enzyme control, 0% vehicle; activation, % at 7 µM; 370,000 tested, 0.9% active; AID 652039;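 active means activation above the mean of all tested compounds plus 3 SD, computed per campaign excluding outliers beyond control limits, cut at about 13% in these data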
CendR NRP1 mod: modulators of CendR peptide binding to human neuropilin-1. 360,000 tested, 0.85% active. O14786. FAM-RPARPAR peptide binding to NRP-1, fluorescence polarization. inhibition, % at 25 µM. AID 602438;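 active means inhibition or corrected inhibition above about 18%, plus a signal ratio from 0.5 to 1.5, limit read from the data, passing the limit was not always enough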
Target sequence (O14786 whole entry, looked up): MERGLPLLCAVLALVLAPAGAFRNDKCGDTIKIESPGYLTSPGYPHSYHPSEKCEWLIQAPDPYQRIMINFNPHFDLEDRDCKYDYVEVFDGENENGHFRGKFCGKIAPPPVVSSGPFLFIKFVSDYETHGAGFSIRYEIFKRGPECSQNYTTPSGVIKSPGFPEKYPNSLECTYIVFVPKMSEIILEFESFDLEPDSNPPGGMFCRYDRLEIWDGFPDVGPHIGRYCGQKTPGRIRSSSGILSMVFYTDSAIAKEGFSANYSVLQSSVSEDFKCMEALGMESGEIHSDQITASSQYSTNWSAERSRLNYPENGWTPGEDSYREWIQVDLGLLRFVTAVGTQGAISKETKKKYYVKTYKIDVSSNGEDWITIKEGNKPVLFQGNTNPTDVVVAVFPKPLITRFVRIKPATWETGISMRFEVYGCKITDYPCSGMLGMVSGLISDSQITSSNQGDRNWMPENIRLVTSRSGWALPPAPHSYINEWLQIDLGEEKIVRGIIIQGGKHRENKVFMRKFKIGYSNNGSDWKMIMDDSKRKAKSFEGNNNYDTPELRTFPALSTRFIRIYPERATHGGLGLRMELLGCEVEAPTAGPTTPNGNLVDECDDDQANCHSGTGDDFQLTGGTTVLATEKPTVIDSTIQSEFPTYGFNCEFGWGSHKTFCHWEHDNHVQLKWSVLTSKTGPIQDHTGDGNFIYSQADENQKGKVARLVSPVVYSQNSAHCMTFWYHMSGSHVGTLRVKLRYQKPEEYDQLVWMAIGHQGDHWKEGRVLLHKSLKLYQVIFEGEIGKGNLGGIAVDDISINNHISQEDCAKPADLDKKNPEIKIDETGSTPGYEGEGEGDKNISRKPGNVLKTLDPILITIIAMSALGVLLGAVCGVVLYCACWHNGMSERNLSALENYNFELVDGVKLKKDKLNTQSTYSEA
HGIII-sPLA2 inh: Blocks human group III sPLA2 activity; AID 743126; inhibition, % at 12.2 µM; 370,000 tested, 0.56% active; QFRET BODIPY PC-A2 liposome hydrolysis, fluorescence; Q9NZ20;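 active means inhibition above mean plus 3 SD of compounds lying within the high and low control bounds, cut at about 19% in these data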;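 further: 0% = median of test compound wells and 100% = no enzyme DMSO wells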
ADAM17 inh: inhibits human ADAM17; inhibition, % at 6.95 µM; 370,000 tested, 0.83% active; P78536; recombinant ADAM17, EDANS/DABCYL FRET peptide cleavage;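 active means inhibition above the mean of compounds lying between control limits plus 3 SD, set per campaign, cut at about 8.5% in these data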;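 further: 0% = DMSO-only wells as the low control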
ADAM10 inh: inhibitors of human ADAM10 | recombinant ADAM10, EDANS/DABCYL FRET peptide cleavage, 3 h | inhibition, % at 7 µM | 370,000 tested, 0.62% active | AID 720582;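 active means inhibition above a per-campaign cutoff equal to the mean of compounds falling between control-based bounds plus 3 SD, cut at about 20% in these data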;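 further: 0% = DMSO wells while the 100% control is not disclosed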
ADAM10 confirm: human ADAM10 inhibition, confirmation. 2,100 tested, 1% active. shares compounds with ADAM10 inh. inhibition, % at 6.95 µM. ADAM10 QFRET peptide cleavage, EDANS fluorescence. AID 743208;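 active means inhibition above about 20% chosen separately for each screening run, limit read from the data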;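 further: 0% = DMSO wells and 100% = marimastat wells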
ADAM17 ctr: counter-screen for ADAM10 exosite inhibitors: inhibitors of human ADAM17. shares compounds with ADAM10 inh. inhibition, % at 6.95 µM. ADAM17 QFRET peptide cleavage, EDANS fluorescence. 2,100 tested, 0.5% active;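 active means mean triplicate inhibition above the solvent-only control wells' mean plus 3 SD, cut at about 12% in these data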;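 further: 0% = DMSO wells and 100% = marimastat wells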
ADAM10 ctr: inhibits human ADAM10 in ADAM17 exosite counter-screen; shares compounds with ADAM17 inh; recombinant ADAM10, EDANS/DABCYL FRET peptide cleavage, 3 h; inhibition, % at 6.95 µM; 2,900 tested, 47% active; AID 743256;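 active means mean inhibition over the triplicate runs exceeds the activity threshold set in the earlier primary screen, cut at about 20% in these data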;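 further: 0% = DMSO wells and 100% = marimastat wells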
ADAM17 confirm: confirmation of inhibitors of human ADAM17; shares compounds with ADAM17 inh; recombinant ADAM17, EDANS/DABCYL QFRET peptide cleavage; inhibition, % at 6.95 µM; 2,900 tested, 65% active;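 active means mean inhibition across replicates above the hit cutoff set in the primary screen, cut at about 8.5% in these data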;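 further: 0% = DMSO wells and 100% = marimastat wells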
* hit, by the source's call; i = inactive; · = no result shown.

SMILES | proKLK7 act | CendR NRP1 mod | HGIII-sPLA2 inh | ADAM17 inh | ADAM10 inh | ADAM10 confirm | ADAM17 ctr | ADAM10 ctr | ADAM17 confirm
COc1ccc(Nc2nc(N)nc(CSC(=S)N3CCN(c4ccccc4)CC3)n2)cc1 | -1 | 11 | -16 | 12* | 23* | 7 | 3 | 26* | 14*
COc1cccc(OC)c1C(=O)OCC(=O)Nc1ccc(OC(F)(F)F)cc1 | 0 | -4 | -13 | 10* | 27* | 2 | 0 | 2 | 6
Cc1cc(=O)n2c(nc3ccccc32)[nH]1 | -103 | 4 | 1 | -192 | i | · | · | · | ·
CCOc1ccccc1NC(=O)C(OC(=O)c1ccccc1NS(=O)(=O)c1cccs1)c1ccccc1 (centres undefined) | -2 | 3 | -27 | 6 | 10 | · | · | · | ·
Cc1onc(-c2ccccc2)c1C(=O)OCC(=O)Nc1ccc(OC(F)(F)F)cc1 | 0 | 11 | -15 | 9.4* | 25* | 4 | 1 | 33* | 17*
Cc1cccc(COc2ccccc2C(=O)N(C)CC(=O)Nc2cccc(F)c2)c1 | 0 | -1 | -24 | 11* | 23* | -1 | 0 | 16 | 13*
Cc1ccc(C(=O)n2ccc3ccc(-c4ccc5ccn(Cc6ccc(C#N)cc6)c5c4)cc32)cc1 | -1 | · | 1 | 0 | -7 | · | · | · | ·
COc1cccc(CNC(=O)C2CCN(c3nc(OC)nc(OC)n3)CC2)c1 | 0 | · | 6 | 3 | 6 | · | · | · | ·
Cc1nc2ccc(NS(=O)(=O)c3ccccc3Cl)cc2s1 | 0 | -38 | -8 | -9 | -5 | · | · | · | ·
O=C(Cn1nc(-c2ccccc2)ccc1=O)NCCc1ccccc1F | 1 | · | -3 | -1 | -5 | · | · | · | ·
C=CC[C@@H](CC(=O)N(CCO)Cc1ccccc1)C(=O)N[C@H](COC(=O)[C@@H](CC=C)CC(=O)OC(C)(C)C)Cc1c[nH]c2ccccc12 | 0 | 0 | -90 | 14* | 25* | 2 | 1 | 33* | 16*
O=C(N[C@H](Cc1ccccc1)C(=O)NC1CCCCC1)[C@H]1O[C@@H](n2ccc(=O)[nH]c2=O)[C@H](O)[C@@H]1O | 0 | · | -2 | -2 | -4 | · | · | · | ·
COC(=O)[C@]12C[C@H](CC(=O)NCc3cccc(C(F)(F)F)c3)C(=O)N(CCc3ccc(OC)c(OC)c3)C1=C[C@H](C1CCCC1)O[C@@H]2C | 0 | · | -20 | 9.0* | 28* | 8 | 2 | 27* | 12*
O=[N+]([O-])c1cc(C(F)(F)F)ccc1Oc1cccnc1[N+](=O)[O-] | 0 | -2 | 3 | 6 | 2 | · | · | · | ·
CCN(CC)C(=O)c1[nH]cnc1C(=O)Nc1ccccc1 | 1 | 6 | 9 | -5 | 8 | · | · | · | ·
C=CC[C@@H](CC(=O)N(CCO)Cc1ccccc1)C(=O)N[C@@H](COC(=O)[C@@H](CC=C)CC(=O)OC(C)(C)C)Cc1c[nH]c2ccccc12 | 0 | 6 | -59 | 22* | 45* | 7 | 1 | 41* | 21*
CN(CC(=O)Nc1ccc(Cl)c(C(F)(F)F)c1)C(=O)CC1Sc2ccccc2NC1=O (centres undefined) | 0 | 2 | -35 | 14* | 33* | 1 | 0 | 26* | 13*
COCCN=c1scc(-c2ccco2)n1/N=C/c1ccc(O)c(O)c1O | 0 | -43 | 13 | 1 | 10 | · | · | · | ·
Cc1ccccc1NC(=S)NCCC(c1ccccc1)c1ccccc1 | 1 | 4 | -4 | 16* | 37* | 7 | 3 | 8 | 7
CCCCCCc1c[nH]c2ccc(O)c(-c3ccccc3)c12 | 0 | · | -8 | 1 | -9 | · | · | · | ·
Cc1cnc(NC(=O)Nc2ccc(Cl)cc2)s1 | 0 | -1 | -12 | 8 | 16 | · | · | · | ·
COc1ccc(C(=O)OCC(=O)Nc2ccc(Cl)c(C(F)(F)F)c2)c(OC)c1OC | 1 | -10 | -22 | 8.7* | 20* | 3 | 1 | 23* | 13*
Cc1ccccc1-n1c(SCC(=O)N/N=C/C=C/c2ccccc2[N+](=O)[O-])nc2ccccc2c1=O | 0 | -2 | -8 | 10.0* | 23* | 5 | 1 | 18 | 12*
Cc1cc(C)c2nc(N(CCCN(C)C)C(=O)C3=COCCO3)sc2c1 | 0 | 1 | -2 | -6 | -3 | · | · | · | ·
Cc1cc(C(=O)COC(=O)c2ccc(O)cc2)c(C)n1CC1COc2ccccc2O1 (centres undefined) | 0 | -3 | -47 | 20* | 26* | 7 | 3 | 13 | 8
SMILES | proKLK7 act | CendR NRP1 mod | HGIII-sPLA2 inh | ADAM17 inh | ADAM10 inh | ADAM10 confirm | ADAM17 ctr | ADAM10 ctr | ADAM17 confirm
COC(=O)[C@]12C[C@H](CC(=O)NCc3cccc(C(F)(F)F)c3)C(=O)N(Cc3ccco3)C1=C[C@H](C(C)C)O[C@@H]2C1CC1 | -1 | · | -13 | 12* | 24* | 2 | 2 | 49* | 24*
Cc1cccc(C)c1N(CC(=O)Nc1cc(Cl)ccc1Oc1ccccc1)S(C)(=O)=O | 0 | 9 | -10 | 8.8* | 30* | 6 | 3 | 26* | 16*
Cc1ccc(NC(=O)CSc2nn(-c3ccccc3)c(=S)s2)cc1S(=O)(=O)N(C)C | 0 | 4 | -49 | 9.0* | 22* | 5 | 2 | 33* | 19*
O=C(CSc1nc2ccccc2[nH]1)Nc1ccc(F)c(F)c1 | 0 | -4 | -32 | 10* | 21* | 1 | 0 | 9 | 4
O=C1CC(N(CCc2ccccc2)C(=S)Nc2ccccc2)C(=O)N1c1ccc(Br)cc1 (centres undefined) | 0 | -2 | -47 | 17* | 35* | 8 | 4 | 46* | 22*
O=C(CSc1nnc(-c2ccccc2)n1Cc1ccco1)Nc1ccc(OCc2ccccc2)cc1 | 1 | · | -7 | 10.0* | 37* | 5 | 0 | 21* | 14*

Compound activity from PubChem BioAssay.
